Values without a mark were called inactive. For part of these data: Measured potencies and affinities stand elsewhere. Active and inactive are the calls of the source. The rule behind the calls is not given here. Square brackets hold non-standard residues; d marks the D form. Peptide text beside a SMILES is read from it. * marks the point of attachment. Sta = CC(C)C[C@H](N)[C@@H](O)CC(=O)O; Isovaleryl = CC(C)CC(=O)*
Assays:
[1] = Ebola virus entry assay, green fluorescence channel
[2] = Ebola virus entry assay, blue channel fluorescence
[3] = Ebola virus entry assay, ratio channel
[4] = Ebola virus entry assay, green channel fluorescence
[5] = Ebola virus entry assay, reporter ratio channel; Channel type: primary
[6] = Ebola virus entry assay, blue channel (ratio component)
Throughout, for efficacy: 0% is about no effect.

Structure (SMILES) | efficacy [1] [%] | outcome [2] | outcome [3] | outcome [4] | AC50 [5] | outcome [6] | outcome [5] | AC50 [2] | AC50 [3]
Oc1ccc(C(O)CNCCCCCCNCC(O)c2ccc(O)c(O)c2)cc1O (configuration not stated) | 16 | inactive | inactive | inactive | 44.7 µM (active) | inactive |  |  | 
CCCn1cnc2c1c(=O)n(CCCCC(C)=O)c(=O)n2C | 33.9 | inactive | inactive | inactive |  | inactive | inactive |  | 
COc1cc2[nH]c(=O)[nH]c(=O)c2cc1OC | 23.8 | inactive | inactive | inactive |  | inactive | inactive |  | 
CCOC(CN1CCN(CC(C)C(=O)c2ccccc2)CC1)c1ccccc1 (configuration not stated) | 11.6 |  |  | inactive |  | inactive | inactive | 7.08 µM (active) | 10 µM (active)
COC(=O)[C@@H](N)Cc1ccc(O)c(O)c1 | -12 | inactive | inactive | inactive |  | inactive | inactive |  | 
C#C[C@]1(O)CC[C@H]2[C@@H]3CCC4=CC(=O)CC[C@@H]4[C@H]3CC[C@@]21C | -11.7 | inactive | inactive | inactive |  | inactive | inactive |  | 
CCOC(=O)[C@@](C)(N)Cc1ccc(O)c(O)c1 | 38.1 | inactive | inactive | inactive |  | inactive | inactive |  | 
CN(C)CCC(c1ccccc1)c1ccccn1 (configuration not stated) | 12.6 | inactive | inactive | inactive |  | inactive | inactive |  | 
C[N+](C)(C)CC[N+]1(C)Cc2c(Cl)c(Cl)c(Cl)c(Cl)c2C1 | 13.2 | inactive | inactive | inactive |  | inactive | inactive |  | 
Cc1ccc2nc(N)[nH]c(=O)c2c1Sc1ccncc1 | 17.5 | inactive | inactive | inactive |  | inactive | inactive |  | 
O=C(O)C(Cc1cc(I)c(O)c(I)c1)c1ccccc1 (configuration not stated) | -25.4 | inactive | inactive | inactive |  | inactive | inactive |  | 
CC(=O)OCC(=O)NCCCOc1cccc(CN2CCCCC2)c1 | -11.5 | inactive | inactive | inactive |  | inactive | inactive |  | 
CC(C)CC(=O)N[C@H](C(=O)N[C@H](C(=O)N[C@@H](CC(C)C)[C@@H](O)CC(=O)N[C@@H](C)C(=O)N[C@@H](CC(C)C)[C@@H](O)CC(=O)O)C(C)C)C(C)C (Isovaleryl-VV[Sta]A[Sta]-OH) | -12.4 | inactive | inactive | inactive |  | inactive | inactive |  | 
NCCc1cnc[nH]1 | 13.4 | inactive | inactive | inactive |  | inactive | inactive |  | 
C[C@H](CCC(=O)O)[C@H]1CC[C@H]2[C@@H]3C(=O)C[C@@H]4CC(=O)CC[C@]4(C)[C@H]3CC(=O)[C@]12C | -7.14 | inactive | inactive | inactive |  | inactive | inactive |  | 
O=C1c2ccccc2S(=O)(=O)N1CCCCN1CCN(c2ncccn2)CC1 | 29.9 | inactive | inactive | inactive |  | inactive | inactive |  | 
CCNC(=O)NCc1cccc(Cl)c1 | 7 | inactive | inactive | inactive |  | inactive | inactive |  | 
COCc1c(C(C)C)nc(C(C)C)c(/C=C/[C@@H](O)C[C@@H](O)CC(=O)O)c1-c1ccc(F)cc1 | 9.5 | inactive | inactive | inactive |  | inactive | inactive |  | 
C[C@@H]1C[C@H]2[C@@H]3CCC4=CC(=O)C=C[C@]4(C)[C@@]3(F)[C@@H](O)C[C@]2(C)[C@H]1C(=O)CO | 20.4 | inactive | inactive | inactive |  | inactive | inactive |  | 
CCN(CC)C(=O)N1CCN(C)CC1 | -16.8 | inactive | inactive | inactive |  | inactive | inactive |  | 
CC1(C)[C@@H]2CC[C@@]1(C)C(=O)C2 | 9.79 | inactive | inactive | inactive |  | inactive | inactive |  | 
N=C(N)c1ccc(OCCCOc2ccc(C(=N)N)cc2)cc1 | 14.7 | inactive | inactive | inactive |  | inactive | inactive |  | 
O=C(O)CCC(=O)Nc1ccc(S(=O)(=O)Nc2nccs2)cc1 | -34.8 | inactive | inactive | inactive |  | inactive | inactive |  | 
CCc1oc2ccccc2c1C(=O)c1cc(Br)c(O)c(Br)c1 | 16.5 | inactive | inactive | inactive |  | inactive | inactive |  | 
CCN(CC)C(=O)c1cccc(C)c1 | -20 | inactive | inactive | inactive |  | inactive | inactive |  | 
CN(C)CCCO[C@@H]1[C@H]2OC(C)(C)O[C@H]2O[C@@H]1C(O)CO (some centres not stated) | -11.8 | inactive | inactive | inactive |  | inactive | inactive |  | 
COC(=O)C1=C(C)NC(C)=C(C(=O)OC)C1c1ccccc1[N+](=O)[O-] | 16.8 | inactive | inactive | inactive |  | inactive | inactive |  | 

From PubChem BioAssay (NCATS)
